Results from the supplement of paper PMC11006884.
About 6,500 targets were measured; listed, in parts, are those with a hit and a random draw of the rest. About 2% of all pairs of compound and target were hits.

These targets were tested with COC(=O)C#Cc1ccccc1 [methyl 3-phenylpropiolate] (assay: log2 ratio of iodoacetamide-alkyne labeling of the cysteine site, DMSO over compound (competition); higher = stronger covalent engagement of the cysteine by the compound, active = 1 or more). Conditions: 500 µM; treatment time 1 h; system: HEK293T cell lysate.
Procedure, shortened: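 Reporter intensities give each cysteine's log2 competition ratio as the mean of control channels over the mean of compound channels. The samples were HEK293T lysate (2 mg/mL) given vehicle or electrophile (500 µM, 1 h, ambient temperature), then iodoacetamide alkyne (1 h), followed by click coupling to sCIP-TMT reagents, pooling, trypsin digestion overnight at 37 °C, streptavidin enrichment, acid elution, Orbitrap Eclipse LC-MS/MS with FAIMS and FragPipe quantification. Duplicate channels and three replicates were run, and cysteines quantified in only one replicate were discarded.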

Chain of UniProt Q9UQ35 (Q9UQ35 whole entry, looked up): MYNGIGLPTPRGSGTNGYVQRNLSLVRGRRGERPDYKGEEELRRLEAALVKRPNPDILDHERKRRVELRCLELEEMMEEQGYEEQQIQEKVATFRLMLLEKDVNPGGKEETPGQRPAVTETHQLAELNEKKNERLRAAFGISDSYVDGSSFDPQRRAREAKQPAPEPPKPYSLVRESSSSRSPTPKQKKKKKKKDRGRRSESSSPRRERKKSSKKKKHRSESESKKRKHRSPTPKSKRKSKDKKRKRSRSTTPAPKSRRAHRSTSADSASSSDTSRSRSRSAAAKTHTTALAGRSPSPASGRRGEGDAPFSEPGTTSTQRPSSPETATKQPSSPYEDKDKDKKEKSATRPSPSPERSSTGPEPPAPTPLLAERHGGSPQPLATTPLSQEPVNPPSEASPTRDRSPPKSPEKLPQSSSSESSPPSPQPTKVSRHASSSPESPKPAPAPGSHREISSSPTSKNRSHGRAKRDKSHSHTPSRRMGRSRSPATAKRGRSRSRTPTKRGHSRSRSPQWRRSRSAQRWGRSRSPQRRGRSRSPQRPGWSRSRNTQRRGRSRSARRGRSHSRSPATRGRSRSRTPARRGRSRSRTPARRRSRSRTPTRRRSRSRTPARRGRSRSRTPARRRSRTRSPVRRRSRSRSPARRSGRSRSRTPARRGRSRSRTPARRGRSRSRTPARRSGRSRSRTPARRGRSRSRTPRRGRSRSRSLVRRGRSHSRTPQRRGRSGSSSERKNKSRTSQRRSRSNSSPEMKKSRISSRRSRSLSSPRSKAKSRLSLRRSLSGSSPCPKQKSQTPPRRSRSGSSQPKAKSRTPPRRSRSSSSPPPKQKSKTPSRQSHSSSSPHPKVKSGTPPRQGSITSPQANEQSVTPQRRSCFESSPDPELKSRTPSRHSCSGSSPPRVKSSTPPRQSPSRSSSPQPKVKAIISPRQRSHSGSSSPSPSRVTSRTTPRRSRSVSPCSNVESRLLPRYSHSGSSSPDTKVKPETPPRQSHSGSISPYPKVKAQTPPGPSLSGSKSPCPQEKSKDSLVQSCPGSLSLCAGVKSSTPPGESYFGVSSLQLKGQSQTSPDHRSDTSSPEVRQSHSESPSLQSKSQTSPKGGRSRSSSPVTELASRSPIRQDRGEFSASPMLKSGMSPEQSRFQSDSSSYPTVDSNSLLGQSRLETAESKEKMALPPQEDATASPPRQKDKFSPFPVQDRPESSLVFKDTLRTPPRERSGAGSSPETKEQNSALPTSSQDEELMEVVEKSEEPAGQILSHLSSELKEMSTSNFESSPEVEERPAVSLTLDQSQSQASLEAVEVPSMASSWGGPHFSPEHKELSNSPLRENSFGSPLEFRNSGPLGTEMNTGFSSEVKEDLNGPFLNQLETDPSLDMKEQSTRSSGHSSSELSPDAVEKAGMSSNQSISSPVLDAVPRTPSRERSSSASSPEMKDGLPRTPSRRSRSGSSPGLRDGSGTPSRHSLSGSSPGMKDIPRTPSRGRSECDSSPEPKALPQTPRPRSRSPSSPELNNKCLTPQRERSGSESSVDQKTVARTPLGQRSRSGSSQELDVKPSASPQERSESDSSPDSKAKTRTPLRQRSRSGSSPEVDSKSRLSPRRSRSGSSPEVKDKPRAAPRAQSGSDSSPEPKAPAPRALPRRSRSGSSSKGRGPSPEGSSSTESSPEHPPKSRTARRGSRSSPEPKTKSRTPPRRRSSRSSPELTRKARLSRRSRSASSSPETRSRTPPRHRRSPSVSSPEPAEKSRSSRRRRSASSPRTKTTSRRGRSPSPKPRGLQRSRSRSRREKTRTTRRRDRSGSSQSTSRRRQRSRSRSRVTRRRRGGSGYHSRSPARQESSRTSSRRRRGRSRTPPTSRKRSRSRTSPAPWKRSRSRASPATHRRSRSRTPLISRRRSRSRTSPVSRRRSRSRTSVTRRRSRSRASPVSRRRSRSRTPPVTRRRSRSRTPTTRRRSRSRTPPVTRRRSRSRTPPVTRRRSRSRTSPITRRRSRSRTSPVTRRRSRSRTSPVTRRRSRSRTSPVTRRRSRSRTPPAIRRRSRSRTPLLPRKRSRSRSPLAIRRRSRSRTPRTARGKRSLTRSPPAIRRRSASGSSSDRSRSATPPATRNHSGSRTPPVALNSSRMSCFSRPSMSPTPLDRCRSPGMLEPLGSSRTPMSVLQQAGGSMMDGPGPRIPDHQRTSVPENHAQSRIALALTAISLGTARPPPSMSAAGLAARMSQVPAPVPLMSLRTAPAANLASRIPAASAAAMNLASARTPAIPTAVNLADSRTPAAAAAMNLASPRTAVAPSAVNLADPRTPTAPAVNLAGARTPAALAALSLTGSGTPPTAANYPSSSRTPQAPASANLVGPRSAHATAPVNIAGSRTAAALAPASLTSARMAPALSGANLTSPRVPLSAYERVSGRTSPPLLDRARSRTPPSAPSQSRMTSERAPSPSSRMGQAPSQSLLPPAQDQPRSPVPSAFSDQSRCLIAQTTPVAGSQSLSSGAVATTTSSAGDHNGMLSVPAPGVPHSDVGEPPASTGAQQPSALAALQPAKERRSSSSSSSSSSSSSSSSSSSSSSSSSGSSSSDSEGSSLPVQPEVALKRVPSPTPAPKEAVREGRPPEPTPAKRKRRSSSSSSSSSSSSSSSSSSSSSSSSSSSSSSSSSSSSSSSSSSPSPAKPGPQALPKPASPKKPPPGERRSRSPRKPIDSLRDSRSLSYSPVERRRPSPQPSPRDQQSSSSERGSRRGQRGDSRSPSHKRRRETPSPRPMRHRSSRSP
Chain of UniProt Q9H4H8 (Q9H4H8 whole entry, looked up): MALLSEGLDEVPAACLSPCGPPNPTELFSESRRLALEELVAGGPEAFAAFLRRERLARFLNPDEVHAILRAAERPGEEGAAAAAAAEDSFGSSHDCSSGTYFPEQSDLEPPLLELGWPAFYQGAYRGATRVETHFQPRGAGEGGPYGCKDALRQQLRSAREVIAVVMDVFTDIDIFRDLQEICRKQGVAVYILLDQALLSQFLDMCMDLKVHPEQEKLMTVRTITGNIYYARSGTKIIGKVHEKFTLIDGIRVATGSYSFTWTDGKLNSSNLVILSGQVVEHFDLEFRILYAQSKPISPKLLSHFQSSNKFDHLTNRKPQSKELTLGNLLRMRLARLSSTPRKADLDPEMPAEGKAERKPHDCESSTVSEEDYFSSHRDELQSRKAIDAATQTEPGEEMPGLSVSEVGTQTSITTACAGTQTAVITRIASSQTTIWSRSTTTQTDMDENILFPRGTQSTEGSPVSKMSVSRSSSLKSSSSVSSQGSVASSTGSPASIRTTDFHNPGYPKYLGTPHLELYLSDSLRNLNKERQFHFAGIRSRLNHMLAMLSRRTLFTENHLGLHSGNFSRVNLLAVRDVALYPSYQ
Chain of UniProt Q9H4L7 (Q9H4L7 whole entry, looked up): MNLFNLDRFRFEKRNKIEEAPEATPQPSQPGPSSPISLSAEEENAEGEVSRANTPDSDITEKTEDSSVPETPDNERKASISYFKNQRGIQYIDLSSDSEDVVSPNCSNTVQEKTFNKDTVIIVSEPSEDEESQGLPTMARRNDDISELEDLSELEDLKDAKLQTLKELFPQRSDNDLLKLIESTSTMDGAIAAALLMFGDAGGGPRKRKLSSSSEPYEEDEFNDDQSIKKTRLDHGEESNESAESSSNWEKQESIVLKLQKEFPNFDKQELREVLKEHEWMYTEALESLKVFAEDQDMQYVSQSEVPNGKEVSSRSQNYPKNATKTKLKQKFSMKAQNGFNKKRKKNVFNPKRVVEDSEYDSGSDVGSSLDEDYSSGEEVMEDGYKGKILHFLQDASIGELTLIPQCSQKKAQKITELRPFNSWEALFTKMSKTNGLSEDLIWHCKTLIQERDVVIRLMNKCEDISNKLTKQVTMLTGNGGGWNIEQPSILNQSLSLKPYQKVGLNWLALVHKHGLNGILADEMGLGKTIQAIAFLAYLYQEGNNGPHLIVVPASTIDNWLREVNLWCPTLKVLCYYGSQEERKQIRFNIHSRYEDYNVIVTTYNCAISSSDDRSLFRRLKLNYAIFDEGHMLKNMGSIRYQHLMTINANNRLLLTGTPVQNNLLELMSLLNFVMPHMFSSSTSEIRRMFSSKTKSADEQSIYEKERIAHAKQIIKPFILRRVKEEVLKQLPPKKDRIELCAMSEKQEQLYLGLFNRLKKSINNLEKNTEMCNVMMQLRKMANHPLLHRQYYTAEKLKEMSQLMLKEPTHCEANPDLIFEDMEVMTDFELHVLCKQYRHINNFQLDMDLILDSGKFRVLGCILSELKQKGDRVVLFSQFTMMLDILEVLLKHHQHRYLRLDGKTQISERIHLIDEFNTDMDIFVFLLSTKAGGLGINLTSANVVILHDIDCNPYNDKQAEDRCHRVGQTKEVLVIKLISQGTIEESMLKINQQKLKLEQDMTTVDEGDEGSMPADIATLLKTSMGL
Chain of UniProt Q9BWU0 (Q9BWU0 whole entry, looked up): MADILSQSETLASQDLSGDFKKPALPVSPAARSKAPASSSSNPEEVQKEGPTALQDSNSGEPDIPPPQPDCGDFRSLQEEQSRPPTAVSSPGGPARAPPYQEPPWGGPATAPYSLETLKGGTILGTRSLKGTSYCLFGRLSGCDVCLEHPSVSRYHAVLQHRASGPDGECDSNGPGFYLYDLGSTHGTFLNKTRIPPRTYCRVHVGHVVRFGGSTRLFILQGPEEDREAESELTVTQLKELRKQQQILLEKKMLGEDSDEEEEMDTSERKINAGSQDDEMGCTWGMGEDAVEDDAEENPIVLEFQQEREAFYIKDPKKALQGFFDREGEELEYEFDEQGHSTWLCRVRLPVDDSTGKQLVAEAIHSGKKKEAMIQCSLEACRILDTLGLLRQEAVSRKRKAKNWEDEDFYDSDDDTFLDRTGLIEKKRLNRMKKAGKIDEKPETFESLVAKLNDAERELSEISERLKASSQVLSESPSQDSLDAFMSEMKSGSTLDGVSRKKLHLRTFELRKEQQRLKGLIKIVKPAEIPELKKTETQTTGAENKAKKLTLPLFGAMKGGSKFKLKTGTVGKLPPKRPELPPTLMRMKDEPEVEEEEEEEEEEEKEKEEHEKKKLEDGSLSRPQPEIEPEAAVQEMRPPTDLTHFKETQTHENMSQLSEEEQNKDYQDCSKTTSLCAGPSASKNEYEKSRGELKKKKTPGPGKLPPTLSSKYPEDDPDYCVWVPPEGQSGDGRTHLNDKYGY

log2 ratio of iodoacetamide-alkyne labeling, active:
SRRM2 C1016 (UniProt Q9UQ35) 1.12, SMARCAD1 C772 (UniProt Q9H4L7) 1, TNKS1BP1 C1324 (UniProt Q9C0C2) 1.18, NOTCH3 C134 (UniProt Q9UM47) 1.63, PPME1 C381 (UniProt Q9Y570) 1.48, SLC4A1AP C730 (UniProt Q9BWU0) 1.48, UniProt Q9UBD5_C159 1.13, SAP30BP C127 (UniProt Q9UHR5) 1.3, FAM120A C892 (UniProt Q9NZB2) 1.45, REXO4 C382 (UniProt Q9GZR2) 1.23, UNC93B1 C583 (UniProt Q9H1C4) 2.06, NFU1 C210 (UniProt Q9UMS0) 1.06, ASPSCR1 C225 (UniProt Q9BZE9) 1.02, FAM83D C19 (UniProt Q9H4H8) 1.11

log2 ratio of iodoacetamide-alkyne labeling, inactive:
NAT10 C486 (UniProt Q9H0A0) 0.0616, UniProt Q9UK61_C429 0.233, UniProt Q9BYV8_C171 0.361, TBCD C1175 (UniProt Q9BTW9) 0.204, UniProt Q9NVH0_C284 0.123, UniProt Q9P2P1_C1222 0.312, HNRNPUL1 C291 (UniProt Q9BUJ2) 0.483, STX8 C14 (UniProt Q9UNK0) -0.148, DDX19A C224 (UniProt Q9NUU7) 0.0835, UniProt Q9NRP4_C80 0.483, AK6 C53 (UniProt Q9Y3D8) 0.109, IARS2 C91 (UniProt Q9NSE4) 0.81, GNE C357 (UniProt Q9Y223) 0.234, CARS2 C526 (UniProt Q9HA77) 0.206, UniProt Q9NW64_C24 0.351, AIM1 C976 (UniProt Q9Y4K1) 0.347, AASS C87 (UniProt Q9UDR5) 0.102, TNKS1BP1 C1296 (UniProt Q9C0C2) 0.451, DCTN4 C41 (UniProt Q9UJW0) 0.309, HECTD1 C1368 (UniProt Q9ULT8) 0.751, FAM126A C300 (UniProt Q9BYI3) 0.174, LRRC40 C227 (UniProt Q9H9A6) 0.34, DAXX C338 (UniProt Q9UER7) 0.306, UniProt Q9Y5J5_C87 0.486, STRN4 C337 (UniProt Q9NRL3) 0.488, DERA C118 (UniProt Q9Y315) 0.275
